Our source for the growth values is PubChem BioAssay (NCI).

Structures are written as SMILES. This is part of a sample that, as a whole, favours compounds with a hit. Of some 83,000 tested, about 20% had one in any assay.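 Growth was measured after 48 h exposure to one concentration of compound in 96-well plates. Values under 10 count as active.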 A number with no mark means an inactive call. Activity calls are given as the source filed them.

The subject of the assay is HL-60(TB) leukemia. Kind of assay: NCI-60 one-dose screen, 48 h (100 = growth as untreated, 0 = no growth, -100 = all killed). The conditions noted are these: 10 µM unless noted.
As for `C[n+]1c2ccccc2c(Nc2ccc(N3CCCCC3)cc2)c2[nH]c3ccccc3c21`, the growth is -55.6% (active).

With `COc1cc2c(-c3cc4c(cc3CNCCc3ccc5c(c3)OCO5)OCO4)cccc2c(OC)c1O`, the growth was 71.3%.

Turning to `COc1cc(/C=C2\CN(C)C/C(=C\c3cc(CN4CCCCC4)c(O)c(OC)c3)C2=O)cc(CN2CCCCC2)c1O`, the growth is 11%.

As to `N#C/C(=C1C=C/C(=N/O)C(Cl)=C/1)c1ccc(Cl)cc1`, the growth is 61.1%.

Consider `CCOC(=O)/C(=C/CC/C(C)=C/CC/C(C)=C/CCc1ccoc1)CC(=O)N1CCCCC1`, for which the growth is -35.2% (active).

Consider `c1ccc(CSc2nnc3c4c5c(sc4nc(-c4cccnc4)n23)CCCCCC5)cc1`, for which the growth was 4% (active).

Turning to `Fc1[nH]nc2ccc([C@@H]3Nc4ccc5[nH]ncc5c4[C@H]4C5CCC(C5)[C@@H]34)cc12` (stereo partly specified), the growth was 14.4%.

Take `COc1cc(NCc2ccccc2O)c2ncccc2c1`: the growth was 51%.

On to `O=C(c1ccccc1)C(Br)[N+](=O)[O-]` (stereo unspecified), for which the growth was 62.3%.

Consider `O=S1(=O)CCN(Cc2ccccc2)CC1`, for which the growth was 108%.

With `Oc1ccc(CCl)c2cccnc12`, the growth is 81%.

For `O=C(O)C(=O)O`, the growth was 151%.

`OC(CBr)c1ccnc2ccccc12` (stereo unspecified): the growth was 100%.

For the compound `F`, the growth is 28.1% [6.87 mM].

As for `O=C(Cc1ccccc1)c1ccc(O)c(Cl)c1`, the growth is -21.1% (active).

With `CC(C)=CCC[C@@H](C)[C@H]1CC[C@@]2(C)C3=C(CC[C@]12C)[C@@]1(C)CC[C@H](O)C(C)(C)[C@@H]1CC3`, the growth is 105%.

For the compound `CCCCOc1ccc(/C(C)=N/Nc2cc(C)nc3ccc(Br)cc23)cc1`, the growth is 78.5%.

As for `CC(=O)Oc1ccccc1C(=O)N(Cc1ccc2c(Cl)cc(Cl)c(O)c2n1)c1ccccc1`, the growth is 46.7%.

As to `CN(C)CCCNC(=O)c1cncnc1Nc1ccc2c(ccn2Cc2cccc(F)c2)c1`, the growth was 93.3%.

As to `C[n+]1c2ccccc2nc2ccc(NCCO)cc21`, the growth was 70.6%.

As to `CC(=O)NC(N)=S`, the growth is 70.8%.

Consider `O=C(N/N=C/c1cccc(O)c1O)c1ccccc1`, for which the growth is 19.1%.

Consider `CCN(CC)CCCC(C)Nc1cnc(C(=O)Nc2cc(C)cc3cccnc23)cn1` (stereo unspecified), for which the growth was 76.8%.

As for `Cc1[nH]c(C(=O)Nc2ccccc2OC2CCN(CCN3CCOCC3)CC2)c(Cl)c1Cl`, the growth is 97.9%.

Consider `c1cnc2nc3c(cc2c1)oc1ccccc13`, for which the growth is 96.4%.

Turning to `CCOC(=O)C#Cc1c(C(=O)OCC)nnn1Cc1ccc([N+](=O)[O-])cc1`, the growth was 55.4%.
